# Screening results as filed in PubChem.
# NPC1 prom act: activators of NPC1 promoter; Huh7 NPC1 promoter luciferase reporter, 24 h; Potency, µM (doses to about 9.22 µM), without a hit: at the top dose activation, hits mostly activators; 2.4% of 320,000 active; AID 485313; note: % of control where 0% means no effect; nearly all actives have a fitted effect of over 60% in size
#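 Huh7 cells stably carrying NPC1 promoter–luciferase, plated in Opti-MEM with 10% FBS for 2 h, were exposed to compound in DMSO for 24 h at 37 °C; luciferase reagent was added for 10 min and luminescence read.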
# ELG1 genotoxic: induces genotoxicity in HEK293T cells with luciferase-tagged ELG1; HEK293T ELG1-luciferase reporter, luminescence, 16 h; Potency, µM (highest dose often 46 µM), for inactives: at the highest dose activity change, positive = activation, most hits filed as activators; 1.3% of 330,000 active; AID 504466; note: % of control where 0% means no effect; nearly all actives have a fitted effect of over 60% in size
#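 ELG1-luciferase HEK293T cells, 2,000/well; compound pinned in; 16 hr, 37 °C, 5% CO2; ONE-Glo, 30 min RT; luminescence on CCD imager.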
# ELG1 repair inh: ELG1-dependent DNA repair inhibition; HEK293T ELG1-luciferase reporter, luminescence, 16 h; DNA damage induced by 5-fluorouridine; Potency, µM (highest dose often 46.1 µM), inactives show top-dose activity change, negative = inhibition, usual class: inhibitors; 2.3% of 330,000 active; AID 504467; note: % is set by controls: 0 for no effect and ±100 for the full control effect; nearly all actives have a fitted effect of over 55% in size
#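 In this reporter screen, reduction of luminescence relative to DMSO vehicle indicated activity. Compounds and 5-fluorouridine were added together to 2,000 cells per well, incubated for 16 hr at 37 °C, then developed with ONE-Glo.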
# Rab9 prom act: activators of Rab9 promoter; Huh7 Rab9 promoter-luciferase reporter, luminescence, 24 h; Potency, µM (titrated, usually from 9.22 µM), for inactives: at the highest dose activation, negative = inhibition, most hits filed as activators; 2.8% of 320,000 active; AID 485297; note: % of control where 0% means no effect; nearly all actives have a fitted effect of over 60% in size
#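 Rab9 promoter-driven luciferase in stably transfected Huh7 cells; 1500 cells/well rested 2 h, exposed to compound in DMSO for 24 h at 37 °C, 5% CO2. Luminescence read 10 min after adding luciferase reagent at ambient temperature.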
# SMN2 splice enh: increases expression of the SMN2 splice variant | 2.8% of 210,000 active | Potency, µM (top dose mostly 46.1 µM), inactives show at the highest dose activity change, positive = activation, actives largely listed as activators | AID 1458 | HEK293 SMN2-luciferase splicing reporter, luminescence, 30-36 h; note: % of control where 0% means no effect; nearly all actives have a fitted effect of over 55% in size
#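 qHTS luciferase splicing reporter: luminescence rises when SMN2 exon 7 is included in transfected HEK293 cells. Compound exposure lasted 30-36 h at 37C, with 4.5 mM final sodium butyrate as control, followed by a ONE-Glo read.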
# FLuc counter: firefly luciferase modulation, counter-screen for miR-21 project; purified FLuc, Km substrates, luminescence inhibition; Potency, µM (titrated, usually from 57.5 µM), for inactives: top-dose activity change, negative = inhibition, actives largely listed as inhibitors; 6.9% of 360,000 active; AID 588342;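 note: plate controls were vehicle for no effect and reference inhibitor for full effect; nearly all actives have a fitted effect of over 55% in size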
# Target sequence (P08659 whole entry, looked up): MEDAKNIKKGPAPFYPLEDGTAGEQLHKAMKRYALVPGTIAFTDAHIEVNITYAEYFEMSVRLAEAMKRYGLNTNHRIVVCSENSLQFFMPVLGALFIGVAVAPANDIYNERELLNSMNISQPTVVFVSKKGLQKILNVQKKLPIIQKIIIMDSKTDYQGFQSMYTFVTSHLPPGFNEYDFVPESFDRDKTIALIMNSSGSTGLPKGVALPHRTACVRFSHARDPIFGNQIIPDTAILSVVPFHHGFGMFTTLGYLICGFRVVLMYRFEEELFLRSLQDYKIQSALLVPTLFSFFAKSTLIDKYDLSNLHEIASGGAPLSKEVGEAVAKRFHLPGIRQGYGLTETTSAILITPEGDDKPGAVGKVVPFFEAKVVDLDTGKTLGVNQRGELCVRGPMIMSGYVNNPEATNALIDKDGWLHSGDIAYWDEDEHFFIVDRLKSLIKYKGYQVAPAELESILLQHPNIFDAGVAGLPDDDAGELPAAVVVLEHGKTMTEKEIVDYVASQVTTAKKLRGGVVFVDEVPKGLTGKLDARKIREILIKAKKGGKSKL
#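 Purified P. pyralis luciferase (10nM final) with 10uM D-luciferin and 10uM ATP (Km levels) in 50mM Tris acetate pH 7.5, 10mM Mg acetate, 0.01% Tween-20, 0.05% BSA; qHTS 6-point titration, ~60 µM downward; luminescence read.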
# Active calls of the source: *; ? = inconclusive; · = no result shown. This is a sample that favours compounds with a hit; in the whole collection about 9.2% have one here. Calls come from the whole dose curve; as a rule, active = well fitted curve in the direction sought with a large enough effect; inconclusive = small, poorly fitted or top-dose-only effect, or another doubt; inactive = no such curve, though single readings can be large; an effect the other way counts as inactive or inconclusive. Potency is the fitted concentration of half-maximal effect.
SMILES,NPC1 prom act,ELG1 genotoxic,ELG1 repair inh,Rab9 prom act,SMN2 splice enh,FLuc counter
CN(C)/C=N/c1nc(-c2ccc3ccccc3c2)cs1,0.5µM*,?,?,0.35µM*,·,4.8µM*
O=C(Nc1cccc([N+](=O)[O-])c1)Nc1cccc([N+](=O)[O-])c1,-1%,-17%,?,-6%,-29%,-1%
Cc1cccc(C(=O)OCC(=O)NC(=O)c2ccccc2)c1O,7%,3%,5%,-3%,·,-2%
COc1cccc(NC(=O)CN(C)CC(=O)Nc2ccc(C)c([N+](=O)[O-])c2)c1,-4%,-24%,18µM*,-9%,·,5%
COc1ccccc1CNC(=O)CSc1ccsc1[N+](=O)[O-],?,8%,?,3.5µM*,80%,?
COc1ccccc1Nc1nnc(SCC2CCCCO2)s1 (stereo not drawn),3.5µM*,?,?,2.5µM*,?,1.5µM*
CC(C)c1ccc2oc(-c3ccc(Cl)c(NC(=O)Cc4ccccc4)c3)nc2c1,·,·,·,·,12%,4.3µM*
CN(C)S(=O)(=O)c1cccc(C(=O)OCC(=O)Nc2sccc2C(N)=O)c1,-4%,-17%,18µM*,5%,·,2%
CC(C)CNC(=O)COC(=O)CCC(=O)c1ccc(Cl)cc1,6%,-1%,14%,1%,-13%,7%
COc1ccc(NC(=O)CCc2c(C)nn(-c3ccc(N4CCCCC4)nn3)c2C)cc1Cl,·,·,·,·,·,2.1µM*
O=C(Nc1ccc(SC(F)F)cc1)c1ccc2nccnc2c1,?,0%,?,23%,-6%,11µM*
CC/C(=N\NC(=O)c1ccc(CN(C)S(=O)(=O)c2ccc(C)cc2)cc1)c1ccc(OC(F)F)cc1,-3%,-2%,?,-12%,-36%,-3%
O=C(COC(=O)c1ccccc1NC(=O)C1CC1)c1ccc2c(c1)OCCO2,22%,-1%,-4%,?,1%,1.7µM*
O=C1OC2(CCCC2)OC(=O)C1=Cc1c[nH]c2ccccc12,1.1µM*,?,?,0.89µM*,·,-5%
CCOc1ccccc1NC(=O)Nc1ccc2nc(N3CCN(C)CC3)cc(C)c2c1,·,·,·,·,·,5.4µM*
O=c1cc(N2CCN(c3cccc(Cl)c3)CC2)[nH]c(=O)n1C1CCCCC1,3%,?,11%,-33%,7.9µM*,0%
CN1C(=O)/C(=C2\SC(N)=NC2=O)c2ccccc21,-4%,7%,-5%,-3%,-24%,2%
Cc1ccc(C(=O)OCC(=O)c2ccc(CC(=O)N3CCOCC3)s2)cc1C,2%,1%,-7%,-4%,·,24µM*
Cc1nc2ccccc2c2oc(C(=O)NCC3COc4ccccc4O3)cc12 (stereo not drawn),-4%,-11%,15µM*,-15%,-51%,-6%
Cc1ccc(NC(=O)NCCN2C(=O)C3C4C=CC(C4)C3C2=O)cc1 (stereo not drawn),2.5µM*,7.3µM*,?,1.6µM*,11µM*,17µM*
COc1cccc(OCCCOc2ccc([N+](=O)[O-])cc2Cl)c1,-2%,-2%,2%,-1%,-19%,?
O=C(CCc1c[nH]c2ccccc12)OCc1cccc([N+](=O)[O-])c1,0%,0%,-4%,0%,·,-3%
CCOC(=O)N1CCN(C(=O)c2cccc(N3C(=O)NC4CC3(C)Oc3ccc(Cl)cc34)c2)CC1 (stereo not drawn),-16%,-7%,?,-11%,·,2%
Cc1cccc(N2CCN(C(=O)NC3CCCCC3)CC2C)c1 (stereo not drawn),-4%,-5%,-24%,-4%,·,2%
CC(C)(CO)CNC(=O)CCc1nnc(CCCc2ccccc2)o1,-1%,4%,?,12%,·,-15%
C=CCn1c(NCc2ccc(OC)cc2O)nc2ccccc21,?,13%,?,?,·,19µM*
O=C(Nc1ccccc1)Nc1ccc(-n2ccc(C(F)(F)F)n2)cc1,2.8µM*,?,?,1.8µM*,·,4.3µM*
